Experiments:
Assay in all cases: relative growth (AUC of 72 h growth curve relative to DMSO control, dAUC) (ratio); higher = more growth (less inhibition), active = hit call of the paper
Conditions in all cases: 20 µM;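 active = growth AUC significantly below the DMSO wells by Dunnett test; inactive = the rest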
[1] = tested on: Prolinoborus 1 (Prolinoborus fasciculus)
Procedure, shortened: (§1)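 Whole sediment communities and bacterial isolates from Icelandic stream sediments and Silwood Park soil were brought to carrying capacity in Luria–Bertani medium. They were then diluted 1:100 into 96-well plates with each chemical at 20 µM in 1% DMSO, and A600 was recorded every hour for 72 h. The area under each growth curve, integrated by spline, was averaged across three biological replicates. This figure, divided by the mean of the DMSO controls, gives relative growth (dAUC).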

[2] = tested on: Pseudomonas 1 (Pseudomonas baetica)
Procedure, shortened: as §1

[3] = tested on: Pseudomonas 2 (Pseudomonas vancouverensis)
Procedure, shortened: as §1

[4] = tested on: Pseudomonas 3 (Pseudomonas mandelii)
Procedure, shortened: as §1

[5] = tested on: Pseudomonas 4 (Pseudomonas peli)
Procedure, shortened: as §1

[6] = tested on: Pseudomonas 5 (Pseudomonas baetica)
Procedure, shortened: as §1

[7] = tested on: Pseudomonas 6 (Pseudomonas sp.)
Procedure, shortened: as §1

[8] = tested on: Rhizobium 1 (Rhizobium herbae)
Procedure, shortened: as §1

[9] = tested on: Serratia 1 (Serratia sp. 2015-2462-01)
Procedure, shortened: as §1

[10] = tested on: Sphingomonas 2 (Sphingomonas sp.)
Procedure, shortened: as §1

Measured: relative growth

CC(C)OC(=O)C(C(=O)OC(C)C)=C1SCCS1
inactive: [1] 0.947 | [2] 1.16 | [3] 0.995 | [4] 1.04 | [5] 0.947 | [6] 1.03 | [7] 1.09 | [8] 0.897 | [9] 0.96 | [10] 1.1

COc1ncc(F)c2nc(S(=O)(=O)Nc3c(F)cccc3F)nn12
inactive: [1] 1.01 | [2] 1.05 | [3] 1.02 | [4] 1.01 | [5] 0.989 | [6] 0.958 | [7] 0.99 | [8] 0.982 | [9] 1.03 | [10] 1.04

Cc1ccc(/N=C/N(C)/C=N/c2ccc(C)cc2C)c(C)c1
inactive: [1] 0.978 | [2] 1.05 | [3] 0.973 | [4] 1.1 | [5] 0.967 | [6] 1.01 | [7] 1.11 | [8] 1.06 | [9] 0.946 | [10] 1.04

OC(Cc1ccccc1Cl)(Cn1nc[nH]c1=S)C1(Cl)CC1 (stereo not given)
inactive: [1] 1.02 | [2] 1.02 | [3] 0.995 | [4] 1.01 | [5] 1 | [6] 0.995 | [7] 0.982 | [8] 1.07 | [9] 1.05 | [10] 0.981

C[N+]1(C)CCCCC1
inactive: [1] 0.974 | [2] 0.972 | [3] 0.981 | [4] 1.02 | [5] 1.05 | [6] 1.04 | [7] 1.03 | [8] 1.02 | [9] 1.03 | [10] 0.999

N#CCNC(=O)c1cnccc1C(F)(F)F
inactive: [1] 1.03 | [2] 1.05 | [3] 0.996 | [4] 0.97 | [5] 0.996 | [6] 1.01 | [7] 1.07 | [8] 0.857 | [9] 0.947 | [10] 1.08

CCOCn1c(-c2ccc(Cl)cc2)c(C#N)c(Br)c1C(F)(F)F
inactive: [1] 1.01 | [2] 1.05 | [3] 1 | [4] 1.04 | [5] 1.02 | [6] 0.998 | [7] 1.11 | [8] 1.07 | [9] 1.01 | [10] 0.848

CCOCN(C(=O)CCl)c1c(C)cccc1CC
inactive: [2] 1.1 | [3] 0.978 | [4] 1.02 | [5] 0.966 | [6] 0.988 | [7] 1.03 | [8] 0.909 | [9] 0.95 | [10] 1.17
1.2: [1]

CCC(C)(C)C(=O)OC1=C(c2ccc(Cl)cc2Cl)C(=O)OC12CCCCC2
inactive: [1] 0.952 | [2] 1.07 | [3] 0.983 | [4] 1.04 | [5] 1 | [6] 1.02 | [7] 1.06 | [8] 0.97 | [9] 0.978 | [10] 1

CCc1cc(C)cc(CC)c1-c1c(OC(=O)C(C)(C)C)n2n(c1=O)CCOCC2
inactive: [1] 0.926 | [2] 1.1 | [3] 0.992 | [4] 1.01 | [5] 0.953 | [6] 0.951 | [7] 1.02 | [8] 0.907 | [9] 0.972 | [10] 1.06

Cc1nnc(-c2ccccc2)c(=O)n1N
inactive: [1] 0.97 | [2] 1.08 | [3] 0.997 | [4] 1.03 | [5] 0.954 | [6] 0.987 | [7] 1.1 | [8] 1.07 | [9] 0.966 | [10] 1

CCCC(Cn1cncn1)c1ccc(Cl)cc1Cl (stereo not given)
inactive: [1] 0.988 | [2] 1.01 | [3] 0.994 | [4] 1.02 | [5] 1.07 | [6] 1.01 | [7] 0.993 | [8] 1.04 | [9] 0.994 | [10] 1.03

CC1(C)[C@H](C(=O)O[C@H](C#N)c2cccc(Oc3ccccc3)c2)[C@@H]1C=C(Br)Br
inactive: [1] 1.01 | [2] 1.04 | [3] 1.03 | [4] 1.03 | [5] 1.01 | [6] 1.06 | [7] 1.14 | [8] 1.23 | [9] 1 | [10] 1.12

CNC(=O)c1cc(Cl)cc(C)c1NC(=O)c1cc(Br)nn1-c1ncccc1Cl
inactive: [1] 0.997 | [2] 0.975 | [3] 0.996 | [4] 0.958 | [5] 1.01 | [6] 0.958 | [7] 0.922 | [8] 0.944 | [9] 1.04 | [10] 1.06

Reference: the supplement of paper PMC12067926
